Assay results as given in PubChem BioAssay (Tox21).
Results filed as inconclusive are left out. Active and inactive are the calls of the source. Unless noted, the call rests on the fitted dose curve; in most records, active means well fitted curve in the direction sought with a large enough effect in the repeat runs; inconclusive means weak or mixed curves; inactive means no such curve, though single readings can be large; an effect the other way counts as inactive or inconclusive.

Legend:
[1] = qHTS assay to identify small molecule agonists of the hypoxia (HIF-1) signaling pathway - cell viability counter screen (AID 1224844; calls by dose curve; further: nearly all actives have a fitted effect of over 50% in size)
Summary of the method: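 HRE-bla ME-180 cells, 2,000/well in 0.5% dialyzed FBS medium, treated 17 h at 37C with compounds. Viability read in the same wells as the bla reporter, by CellTiter-Glo luminescence after 30 min at room temperature.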

[2] = qHTS assay to identify small molecule agonists of H2AX (AID 1224845; active means well fitted activation curve with a large enough effect in the signal ratio in the repeat runs, not every such curve was filed as active; the % refers to the signal ratio)
Summary of the method: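 Wild-type CHO-K1 cells, plated overnight, exposed 3hr at 37C to 15 concentrations (0.76% DMSO final). Lysed, then HTRF anti-pH2AX (S139) cryptate and anti-H2AX-d2 antibodies, 24 hr room temperature; 665/620 nm emission read.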

[3] = qHTS assay to identify small molecule agonists of the hypoxia (HIF-1) signaling pathway (AID 1224846; active means well fitted activation curve with a large enough effect in the signal ratio in the repeat runs, not every such curve was filed as active; the % refers to the signal ratio)
Summary of the method: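 HRE-bla ME-180 beta-lactamase reporter cells in medium with 0.5% dialyzed FBS, pre-incubated 5 h then exposed to compounds 17 h at 37C, 5% CO2; reporter induction read with CCF4-AM FRET substrate.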

[4] = qHTS assay to identify small molecule agonists of H2AX - cell viability counter screen (AID 1224847; calls by dose curve; further: top concentration of the series differs between compounds; nearly all actives have a fitted effect of over 30% in size)
Summary of the method: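 Read-out: CellTiter-Glo luminescence, 30 min RT. Cells: wild-type CHO-K1, 1000/well, 10% FBS, plated overnight at 37C. Treatment: 15 concentrations, 3 hr, 37C, 0.76% DMSO.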

[5] = qHTS assay to identify small molecule agonists of the estrogen related receptor (ERR) signaling pathway from Tox21 library (AID 1224849; calls by dose curve; further: nearly all actives have a fitted effect of over 15% in size); conditions: ERR reporter cell line, ONE-Glo luciferase, 18 h; at 92.4 µM (top of the series) unless noted
Summary of the method: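 ERR reporter cells (NTP line) pre-incubated 6 hours at 37 C, then exposed to compounds for 18 hours at 37 C. ONE-Glo luciferase luminescence was read after 30 minutes at room temperature.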

[6] = qHTS RealTime-Glo MT Cell Viability Assay in HepG2 cells - 24 hour (AID 1224867); further: nearly all actives have a fitted effect of over 50% in size
Summary of the method: (§1)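 HepG2 cells (600/well) were dispensed with RealTime-Glo reagents, incubated 5 h at 37 °C, then treated with compounds in DMSO for up to 40 h. Nonlytic NanoLuc luminescence reflecting viable cells was read at each stated time point.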

[7] = qHTS RealTime-Glo MT Cell Viability Assay in HEK293 cells - 32 hour (AID 1224868); further: top concentration of the series differs between compounds; nearly all actives have a fitted effect of over 50% in size
Summary of the method: (§2)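 HEK293 cells seeded with NanoLuc/prosubstrate reagent, rested 5 h at 37 C, then dosed and kept at 37 C up to 40 h. Nonlytic real-time luminescence from viable cells read at 0, 8, 16, 24, 32 and 40 h.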

[8] = A CellTox Green Cytotoxicity Assay to monitor cytotoxicity in HEK293 cells - 0 hour (AID 1224869); further: nearly all actives have a fitted effect of over 50% in size
Summary of the method: (§3)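 HEK293 cells, 600/well, were preincubated 5 hours and then exposed to compounds at 37 C for up to 40 hours. A cell-impermeant cyanine dye staining dead-cell DNA was read by fluorescence at 0, 8, 16, 24, 32 and 40 h time points.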

[9] = qHTS RealTime-Glo MT Cell Viability Assay in HepG2 cells - 40 hour (AID 1224870); further: nearly all actives have a fitted effect of over 50% in size
Summary of the method: (§4)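 HepG2 cells (600/well) mixed with RealTime-Glo MT reagent, settled 5 h at 37 C/5% CO2 before compound addition. Nonlytic NanoLuc luminescence from viable-cell prosubstrate reduction read repeatedly during 40 h treatment at 37 C.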

[10] = A CellTox Green Cytotoxicity Assay to monitor cytotoxicity in HEK293 cells - 40 hour (AID 1224871); further: nearly all actives have a fitted effect of over 45% in size
Summary of the method: as §3

[11] = qHTS RealTime-Glo MT Cell Viability Assay in HEK293 cells - 16 hour (AID 1224872)
Summary of the method: as §2

[12] = qHTS RealTime-Glo MT Cell Viability Assay in HepG2 cells - 8 hour (AID 1224873); further: nearly all actives have a fitted effect of over 55% in size
Summary of the method: as §4

[13] = qHTS RealTime-Glo MT Cell Viability Assay in HEK293 cells - 40 hour (AID 1224874); conditions: RealTime-Glo luminescence; max response: hits give low values; further: nearly all actives have a fitted effect of over 50% in size
Summary of the method: (§5)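 600 cells/well were plated with the nonlytic NanoLuc/prosubstrate reagent, pre-incubated 5 h, then given 23 nL of compound in DMSO. Incubation at 37 C for 40 h, with luminescence from viable-cell-reduced substrate read repeatedly from 0 h.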

[14] = A CellTox Green Cytotoxicity Assay to monitor cytotoxicity in HEK293 cells - 24 hour (AID 1224875); further: nearly all actives have a fitted effect of over 45% in size
Summary of the method: as §3

[15] = A CellTox Green Cytotoxicity Assay to monitor cytotoxicity in HepG2 cells - 16 hour (AID 1224876); further: nearly all actives have a fitted effect of over 45% in size
Summary of the method: (§6)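 HepG2 cells, 600/well, preincubated 5 h with CellTox Green dye, then exposed to Tox21 compounds in DMSO at 37 C for up to 40 h. Dead-cell DNA fluorescence read at the indicated time point.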

[16] = qHTS RealTime-Glo MT Cell Viability Assay in HepG2 cells - 32 hour (AID 1224877); further: nearly all actives have a fitted effect of over 55% in size
Summary of the method: as §1

[17] = A CellTox Green Cytotoxicity Assay to monitor cytotoxicity in HepG2 cells - 24 hour (AID 1224878); further: nearly all actives have a fitted effect of over 45% in size
Summary of the method: as §6

[18] = A CellTox Green Cytotoxicity Assay to monitor cytotoxicity in HepG2 cells - 40 hour (AID 1224879); further: nearly all actives have a fitted effect of over 40% in size
Summary of the method: as §6

[19] = qHTS RealTime-Glo MT Cell Viability Assay in HEK293 cells - 0 hour (AID 1224880)
Summary of the method: as §5

[20] = qHTS assay to identify small molecule antagonists of the estrogen related receptor (ERR) signaling pathway from Tox21 library (AID 1224848); further: nearly all actives have a fitted effect of over 50% in size
Summary of the method: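 ERR reporter cell line (from NTP) seeded 2,000 cells/well, rested 6 h at 37 C/5% CO2, then pin-dosed with compounds in DMSO. After 18 h at 37 C, ONE-Glo added; luminescence read after 30 min at room temperature.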
On the % scale 0 is the no-effect control and ±100 the full control effect.

ClC1=C(Cl)[C@]2(Cl)[C@@H]3[C@H]4C[C@H]([C@@H]5O[C@H]45)[C@@H]3[C@@]1(Cl)C2(Cl)Cl
inactive: Potency [1] | Potency [2] | Potency [3] | Potency [4] | activity change, positive = activation [5] -25% | Potency [6] | Potency [7] | Potency [8] | Potency [9] | Potency [10] | Potency [11] | Potency [12] | max response [13] 3.07% | Potency [14] | Potency [15] | Potency [16] | Potency [17] | Potency [18] | Potency [19]

Clc1ccc(C2(Cn3cncn3)OCCO2)c(Cl)c1
inactive: Potency [1] | Potency [2] | Potency [3] | Potency [4] | Potency [20] | activity change, positive = activation [5] -6.38% | Potency [6] | Potency [7] | Potency [8] | Potency [9] | Potency [10] | Potency [11] | Potency [12] | Potency [14] | Potency [15] | Potency [16] | Potency [17] | Potency [18] | Potency [19]

CCN(CC)CCN1C(=O)CN=C(c2ccccc2F)c2cc(Cl)ccc21
inactive: Potency [1] | Potency [2] | Potency [3] | Potency [4] | activity change, positive = activation [5] -10.4% [at 42.5 µM] | Potency [6] | Potency [7] | Potency [8] | Potency [9] | Potency [10] | Potency [11] | Potency [12] | max response [13] -8.22% | Potency [14] | Potency [15] | Potency [16] | Potency [17] | Potency [18] | Potency [19]

CC(Cc1ccc2c(c1)OCO2)NO (stereo not drawn)
inactive: Potency [1] | Potency [2] | Potency [3] | Potency [4] | Potency [20] | activity change, positive = activation [5] -3.14% | Potency [6] | Potency [7] | Potency [8] | Potency [10] | Potency [11] | Potency [12] | max response [13] 0.458% | Potency [14] | Potency [15] | Potency [16] | Potency [18] | Potency [19]

CC(C)C(Br)C(=O)NC(N)=O (stereo not drawn)
inactive: Potency [1] | Potency [2] | Potency [3] | Potency [4] | Potency [6] | Potency [7] | Potency [8] | Potency [9] | Potency [10] | Potency [12] | max response [13] 7.13% | Potency [14] | Potency [15] | Potency [16] | Potency [17] | Potency [18] | Potency [19]

O=[N+]([O-])[O-].[Tl+]
inactive: Potency [1] | Potency [2] | Potency [3] | Potency [4] | Potency [6] | Potency [8] | Potency [9] | Potency [10] | Potency [11] | Potency [12] | Potency [14] | Potency [15] | Potency [16] | Potency [17] | Potency [18] | Potency [19]

COc1ccc2[nH]cc(CCN(C(C)C)C(C)C)c2c1
inactive: Potency [1] | Potency [2] | Potency [3] | Potency [4] | Potency [6] | Potency [7] | Potency [8] | Potency [9] | Potency [10] | Potency [12] | Potency [14] | Potency [15] | Potency [16] | Potency [17] | Potency [19]
